# Data as given in PubChem BioAssay (NCATS).
# Records with an inconclusive call do not appear. The source made the active and inactive calls. Calls come from the whole dose curve; as a rule, active = well fitted curve in the direction sought with a large enough effect; inconclusive = small, poorly fitted or top-dose-only effect, or another doubt; inactive = no such curve, though single readings can be large; an effect the other way counts as inactive or inconclusive.
# Tested on: not listed separately
# Assay: Inducers of the Endoplasmic Reticulum Stress Response (ERSR) in human glioma: Validation (AID 504836); note: 0% is about no effect
# Settings: human glioma cells, ER stress response reporter; series mostly up to 38.3 µM; activation: at the top concentration
# In short: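 Stably transfected U87-MG glioma cells carrying a GRP78-based luciferase sensor; 16 h compound incubation. Luminescence end-point read 10 min after Bright-Glo addition at room temperature.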
row,SMILES,activation
1,Brc1c(NC2=NCCN2)ccc2nccnc12,-1.52% (inactive)
2,COC(=O)[C@@H](N)Cc1ccc(O)c(O)c1,-1.29% (inactive)
3,c1ccc([C@H]2CN3CCSC3=N2)cc1,-0.794% (inactive)
4,CCCC(C(=O)OCCN(CC)CC)(c1ccccc1)c1ccccc1,-1.67% (inactive)
5,CNC(=O)Oc1ccc2c(c1)[C@]1(C)CCN(C)[C@@H]1N2C,-1.03% (inactive)
6,O=C(O)c1cccnc1Nc1cccc(C(F)(F)F)c1,2.36% (inactive)
7,Cc1cccc(C)c1NC(=O)C(C)N (stereo not drawn),-1.47% (inactive)
8,OC(CCN1CCCCC1)(c1ccccc1)C1CC2C=CC1C2 (stereo not drawn),-2.64% (inactive)
9,COC(=O)C1=C(C)NC(C)=C(C(=O)OC)C1c1ccccc1[N+](=O)[O-],-4.43% (inactive)
10,CC(C)NCC(O)COc1ccc(COCCOC(C)C)cc1 (stereo not drawn),-3.31% (inactive)
11,COc1ccc2c(c1)c(CC(=O)O)c(C)n2C(=O)c1ccc(Cl)cc1,-3.01% (inactive)
12,CN(C)CCCN1c2ccccc2Sc2ccc(C(F)(F)F)cc21,-0.601% (inactive)
13,COCC(=O)O[C@]1(CCN(C)CCCc2nc3ccccc3[nH]2)CCc2cc(F)ccc2[C@@H]1C(C)C,-6.25% (inactive)
14,CCn1ccnc1CC1COc2ccccc2O1 (stereo not drawn),1.15% (inactive)
15,COc1ccccc1N1CCN(CCCNc2cc(=O)n(C)c(=O)n2C)CC1,-4.61% (inactive)
16,C#CCN(C)CCCOc1ccc(Cl)cc1Cl,2.76% (inactive)
17,COc1ccccc1N1CCN(CC(O)COc2cccc3ccccc23)CC1 (stereo not drawn),-1.88% (inactive)
18,CC[C@H]1CN2CCc3cc(OC)c(OC)cc3[C@@H]2C[C@@H]1C[C@H]1NCCc2cc(OC)c(OC)cc21,-7.34% (inactive)
19,COc1nc(C)nc(Cl)c1NC1=NCCN1,-0.743% (inactive)
20,Clc1ccccc1C(c1ccccc1)(c1ccccc1)n1ccnc1,-3.54% (inactive)

row,SMILES,activation
1,C=CCc1ccccc1OCC(O)CNC(C)C (stereo not drawn),-1.18% (inactive)
2,CSc1ccc(C(=O)c2[nH]c(=O)[nH]c2C)cc1,-0.0656% (inactive)
3,C[C@]12CCC(=O)C=C1CC[C@@H]1[C@@H]2CC[C@@]2(C)[C@H]1CC[C@]2(O)C(=O)CO,-5.7% (inactive)
4,CNCCC(Oc1ccccc1OC)c1ccccc1 (stereo not drawn),-2.3% (inactive)
5,Cc1cc(C(C)(C)C)c(O)c(C)c1CC1=NCCN1,0.919% (inactive)
6,COc1ccc(CCN(C)CCCC(C#N)(c2cc(OC)c(OC)c(OC)c2)C(C)C)cc1OC (stereo not drawn),-2.42% (inactive)
7,NC1=NCC2c3ccccc3Cc3ccccc3N12 (stereo not drawn),-2.63% (inactive)
8,CCc1cccc(N(C)C(N)=Nc2cccc3ccccc23)c1,-4.82% (inactive)
9,CN(C(=O)CCCOc1ccc2[nH]c(=O)ccc2c1)C1CCCCC1,7.38% (inactive)
10,COc1cc2c(cc1OC)-c1cc(=Nc3c(C)cc(C)cc3C)n(C)c(=O)n1CC2,-1.9% (inactive)
11,CN1C[C@H](C(=O)N[C@]2(C)O[C@@]3(O)[C@@H]4CCCN4C(=O)[C@H](Cc4ccccc4)N3C2=O)C[C@@H]2c3cccc4[nH]cc(c34)C[C@H]21,-1.43% (inactive)
12,C=Cc1c(C)c2cc3[nH]c(cc4nc(cc5nc(cc1[nH]2)C(C)=C5CCC(=O)O)C(CCC(=O)O)=C4C)c(C)c3C=C,-1.14% (inactive)
13,NCCc1ccc(O)c(O)c1,-1.5% (inactive)
14,C[n+]1cc2c3c(ccc2c2ccc4cc5c(cc4c21)OCO5)OCO3,-11.7% (inactive)
15,COc1cc(C(=O)OCCCN2CCCN(CCCOC(=O)c3cc(OC)c(OC)c(OC)c3)CC2)cc(OC)c1OC,6.01% (inactive)
16,O=C1NCN(c2ccccc2)C12CCN(CCCC(c1ccc(F)cc1)c1ccc(F)cc1)CC2,0.483% (inactive)
17,CCCCNc1cc(C(=O)O)cc(S(N)(=O)=O)c1Oc1ccccc1,-1.23% (inactive)
18,C[N+](C)(C)CCOC(=O)CCC(=O)OCC[N+](C)(C)C,-3.18% (inactive)
19,C(=C\c1ccccc1)/CN1CCN(C(c2ccccc2)c2ccccc2)CC1,-3.33% (inactive)

# Molecular target: Ubiquitin carboxyl-terminal hydrolase 1 (Homo sapiens) (UniProt O94782)
# Assay: Inhibitors of USP1/UAF1: Pilot qHTS (AID 504865);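 note: rhodamine fluorescence freed from ubiquitin-rhodamine substrate followed over time; top concentration of the series differs between compounds; % is set by controls: 0 for no effect and ±100 for the full control effect; nearly all actives have a fitted effect of over 35% in size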
# Settings: purified USP1/UAF1, Ub-rhodamine cleavage fluorescence; series mostly up to 114 µM; activity change, negative = inhibition: at the top concentration
# In short: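 USP1/UAF1 complex at 1 nM preincubated 15 min at room temperature with compound, then Ub-Rho substrate added at 150 nM final. Fluorescence (480/540 nm) read kinetically in 50 mM HEPES pH 7.8, 0.5 mM EDTA, 1 mM TCEP, 0.1 mg/ml BSA, 0.01% Tween-20.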
# Chain of Ubiquitin carboxyl-terminal hydrolase 1 (Homo sapiens) (O94782 whole entry, looked up): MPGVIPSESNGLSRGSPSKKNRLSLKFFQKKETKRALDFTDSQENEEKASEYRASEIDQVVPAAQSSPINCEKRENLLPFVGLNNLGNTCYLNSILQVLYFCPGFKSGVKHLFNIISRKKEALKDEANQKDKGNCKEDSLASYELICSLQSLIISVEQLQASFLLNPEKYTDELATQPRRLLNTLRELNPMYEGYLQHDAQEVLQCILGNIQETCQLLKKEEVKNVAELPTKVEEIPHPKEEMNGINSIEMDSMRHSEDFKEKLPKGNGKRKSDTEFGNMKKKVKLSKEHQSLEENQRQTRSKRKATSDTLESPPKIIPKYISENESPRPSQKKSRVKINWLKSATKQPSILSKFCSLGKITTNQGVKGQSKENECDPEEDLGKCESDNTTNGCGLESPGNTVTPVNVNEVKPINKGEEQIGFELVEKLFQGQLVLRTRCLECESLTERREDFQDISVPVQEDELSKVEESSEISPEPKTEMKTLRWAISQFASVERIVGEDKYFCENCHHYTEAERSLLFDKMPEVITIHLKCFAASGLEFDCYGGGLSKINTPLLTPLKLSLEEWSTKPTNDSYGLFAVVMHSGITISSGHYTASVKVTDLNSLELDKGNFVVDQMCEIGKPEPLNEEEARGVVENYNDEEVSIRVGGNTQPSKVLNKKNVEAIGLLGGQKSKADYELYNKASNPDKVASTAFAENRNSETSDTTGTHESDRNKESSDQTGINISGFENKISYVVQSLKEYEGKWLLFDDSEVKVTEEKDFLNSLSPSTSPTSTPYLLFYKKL
SMILES,Potency,"activity change, negative = inhibition"
CNC(=O)Oc1ccc2c(c1)[C@]1(C)CCN(C)[C@@H]1N2C,inactive,–
COC(=O)C1=C(C)NC(C)=C(C(=O)OC)C1c1ccccc1[N+](=O)[O-],inactive,–
CC[C@H]1CN2CCc3cc(OC)c(OC)cc3[C@@H]2C[C@@H]1C[C@H]1NCCc2cc(OC)c(OC)cc21,–,-1.56% (inactive)
CN1C[C@H](C(=O)N[C@]2(C)O[C@@]3(O)[C@@H]4CCCN4C(=O)[C@H](Cc4ccccc4)N3C2=O)C[C@@H]2c3cccc4[nH]cc(c34)C[C@H]21,–,-7.89% (inactive)
